HTR5A inv ag – HTR5A inverse agonism, opioid heterodimer counter-screen; P47898; HTR5A cell line, luminescence; inhibition, % at 9.3 µM; hit rate 0.083% among 340,000; in the data active = inhibition mostly above about 23%, no sharp cut-off; inactive = mostly below about 18%;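 also: 0% = cells with DMSO and 100% = no-cell wells with DMSO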
Target sequence (P47898 whole entry, looked up): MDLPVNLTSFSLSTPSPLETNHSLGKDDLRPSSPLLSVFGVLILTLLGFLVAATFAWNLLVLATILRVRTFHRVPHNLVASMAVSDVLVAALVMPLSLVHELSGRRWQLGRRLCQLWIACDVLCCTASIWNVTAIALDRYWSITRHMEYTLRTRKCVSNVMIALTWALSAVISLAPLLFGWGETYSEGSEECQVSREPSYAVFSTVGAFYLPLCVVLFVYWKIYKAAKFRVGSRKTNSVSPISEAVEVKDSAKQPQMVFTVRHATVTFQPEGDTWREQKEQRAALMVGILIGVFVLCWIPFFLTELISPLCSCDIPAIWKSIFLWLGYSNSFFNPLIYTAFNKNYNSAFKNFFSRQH
OPRM1-OPRD1 inv – inverse agonists of human mu-delta opioid receptor heterodimerization; P35372+P41143; cell-based MOR-DOR heterodimer luminescence, inverse agonism; inhibition, % at 9.3 µM; hit rate 0.21% among 340,000; in the data active = inhibition above about 22%, passing the limit was not always enough;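 also: 0% = cells with DMSO and 100% = wells without cells with DMSO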
MOR-DOR ag – OPRM1-OPRD1 heterodimerization agonism; P35372+P41143; cells, luminescence; activation, % at 9.3 µM; hit rate 0.3% among 340,000;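 also: 0% = vehicle-treated cells and 100% = reference agonist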
HTR5A ag – counter-screen for OPRM1-OPRD1 agonists: human HTR5A agonism; HTR5A agonist assay, luminescence, cell-based; hit rate 0.61% among 340,000; AID 504692; P47898; activation, % at 9.3 µM; in the data active = activation mostly above about 9.5%, no sharp cut-off; inactive = mostly below about 7.6%;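 also: 0% = cells with vehicle only and 100% = reference agonist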
OPRM1-D1 ag cf – confirmation of human OPRM1-OPRD1 heterodimerization agonists. shares compounds with MOR-DOR ag. cells, MOR-DOR heterodimerization, luminescence complementation. activation, % at 9.3 µM. hit rate 45% among 830;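 also: 0% = vehicle-treated cells and 100% = reference agonist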
HTR5A ag ctr2 – activates human HTR5A in OPRM1-OPRD1 agonist counter-screen; shares compounds with MOR-DOR ag; hit rate 8% among 830; HTR5A agonist counterscreen, cell luminescence; activation, % at 9.3 µM; in the data active = activation above about 17%;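 also: 0% = vehicle-treated cells and 100% = reference agonist response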
Active calls of the source: *; i = inactive; · = no result given. Most compounds without a hit are left out; they make up all but 1.1% or so of the library. Rule as the data show it, unless noted: active = activation above about 18%; inactive = the rest.

SMILES	HTR5A inv ag	OPRM1-OPRD1 inv	MOR-DOR ag	HTR5A ag	OPRM1-D1 ag cf	HTR5A ag ctr2
COC(=O)C1=C(c2cccc(C#N)c2)C[C@@H]2CC[C@H]1N2C(=O)NCCOc1ccccc1	-13	7	-1	2	·	·
CN(C)C1C(=O)C(C(N)=O)=C(O)C2(O)C(=O)C3=C(O)c4c(O)cccc4C(C)(O)C3C(O)C12 (stereo not drawn)	-19	-4	1	-1	·	·
CC(C)=CCN1CC[C@@]2(C)c3cc(O)ccc3C[C@@H]1C2C (stereo partly drawn)	1	-150	37*	0	-1	-1
Cc1ccc(C[n+]2c(-c3ccc(C)cc3)cc(-c3ccc(C)cc3)cc2-c2ccc(C)cc2)cc1	-59	-374	68*	23*	11	11
COc1ccccc1CCNC1CCCCCC1	12	1	0	-3	·	·
C=C1C(=O)O[C@@H]2C[C@@H](C)[C@@H]3C=CC(=O)[C@@]3(C)[C@@H](OC(=O)CC(=O)O[C@H]3[C@@H]4C(=C)C(=O)O[C@@H]4C[C@@H](C)[C@@H]4C=CC(=O)[C@]43C)[C@H]12	7	46*	-8	-2	·	·
CC1(C)C[C@H]2C=C(C=O)[C@]3(C=O)C[C@]3(C)[C@H]2C1	1	-61	11	42*	·	·
CC12CC[C@H]3[C@@H](CCC4(O)C[C@H](O)CCC34/C=N/NC(=O)Cc3ccccc3)C1(O)CCC2C1=CC(=O)OC1 (stereo partly drawn)	-18	-11	2	7	·	·
CCN(CC)P(=O)(Oc1ccccc1)Oc1ccccc1	14	5	-1	-1	·	·
COC(=O)C1=CO[C@@H](C)[C@H]2CN3CC[C@]4(C(=O)Nc5ccccc54)[C@@H]3C[C@H]12	-9	6	-1	-2	·	·
C[C@]12CC[C@H]3C(CCC4(O)CC(O)CC[C@]34C=O)C1=CC[C@H]2c1ccc(=O)oc1 (stereo partly drawn)	-82	-303	67*	23*	33*	23*
CN1C[C@H](CNC(=O)OCc2ccccc2)C[C@@H]2c3cccc4c3c(cn4C)C[C@H]21	-31	-7	1	9	·	·
NC1CCc2cc(O)c(O)cc2C1 (stereo not drawn)	-21	0	0	6	·	·
COc1ccc(C(CNC(=O)Cc2ccc(Cl)c(Cl)c2)N(C)C)cc1 (stereo not drawn)	3	i	121*	-1	8	6
NC(=Nc1ccccc1)NN=Cc1c[nH]c2ccccc12	-49	-5	1	13*	·	·
CC(C)C[C@H]1C(=O)N2CCC[C@H]2[C@]2(O)O[C@](NC(=O)[C@@H]3C=C4c5cccc6[nH]cc(c56)C[C@H]4N(C)C3)(C(C)C)C(=O)N12	-58	-41	8	16	·	·
CCn1nc(-c2ccccc2)nc2c(=O)n(C)c(=O)nc1-2	18	-142	24*	9	·	·
COc1ccc2c(c1)NP(=S)(c1ccccc1)N2C (stereo not drawn)	-3	-100	19*	1	4	9
CC(=O)c1ccc2c(c1)C1C(Cl)C(Sc3ccccc3[N+](=O)[O-])CC1C(c1ccccc1[N+](=O)[O-])N2 (stereo not drawn)	3	-37	7	11*	·	·
CCN(CC)C(=O)N[C@H]1C[C@@H]2c3cccc4[nH]cc(c34)C[C@H]2N(C)C1	-6	-4	1	3	·	·
CCCNC(=O)N1[C@H]2CC[C@@H]1C(C(=O)OC)=C(c1cccc(C#N)c1)C2	-4	6	-1	13*	·	·
Clc1ccc(C(c2ccc(Cl)cc2)n2cc[n+](CC(OCc3ccc(Cl)cc3Cl)c3ccc(Cl)cc3Cl)c2)cc1 (stereo not drawn)	-10	-347	63*	20	50*	10
CC(=O)OC1C2CCC1C(N1CCCCC1)CC2 (stereo not drawn)	0	12	-2	-2	·	·
CC(=O)c1cccc(NC(=O)N2C[C@H]3C[C@@H](C2)c2cccc(=O)n2C3)c1	20	11	-2	1	·	·
COC(=O)C1=C(c2ccc(-c3ccccc3)c(F)c2)C[C@@H]2CC[C@H]1N2C(=O)NC1Cc2ccccc2C1	-25	-8	1	-1	·	·
COC(=O)C1=C(c2ccc(OCc3ccccc3)cc2)C[C@@H]2CC[C@H]1N2C(=O)NCc1ccc([N+](=O)[O-])cc1	1	3	0	6	·	·
C/C(=N\N1CCCCCC1)c1c(O)n(-c2ccccc2C)c(=O)[nH]c1=O	9	10	-2	3	·	·
Cn1cc[n+](C)c1P(=S)(c1ccccc1)c1ccccc1	19	-218	39*	-7	5	15

Source: PubChem BioAssay
